Source: PubChem BioAssay (National Center for Advancing Translational Sciences (NCATS))
MLL CXXC-DNA inh – inhibitors of human MLL CXXC domain-DNA interaction; Q03164; MLL-CXXC / FITC-HOXA9 DNA fluorescence polarization; Potency, µM (doses to about 115 µM), without a hit: at the highest dose activity change, negative = inhibition, usual class: inhibitors; actives 0.037% (n = 290,000); active means well fitted inhibition curve with a large enough effect in the polarisation, with a control signal flat, not every such curve was filed as active; inconclusive means small, poorly fitted or top-dose-only effect, or effect the other way, or a change in a side signal; inactive means no such curve, though single readings can be large or run the other way; the % refers to the polarisation; further: potency means the concentration at half of the fitted maximal effect
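Fluorescence polarization: 7 uM MLL-CXXC (stock) preincubated 5 min with compounds, then 50 nM fluorescein-HOX-A9 DNA (stock) added; 30 min ambient. Buffer 50 mM Tris-HCl pH 7.5, 50 mM NaCl, 1 mM DTT, 0.05% BSA.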
GoLoco inh red – RGS12 GoLoco-Gai1 interaction inhibition; P63096; Gai1:RGS12 GoLoco peptide FP, rhodamine, 10 min; Potency, µM (highest dose often 61.6 µM), without a hit: at the highest dose activity, negative = inhibition, most hits filed as inhibitors; actives 0.44% (n = 230,000); AID 880; active means well fitted inhibition curve with a large enough effect, not every such curve was filed as active; inactive means no such curve, though single readings can be large or run the other way; further: potency means the concentration at half of the fitted maximal effect; on the % scale 0 is the no-effect control and ±100 the full control effect; nearly all actives have a fitted effect of over 30% in size
Target sequence (P63096 whole entry, looked up): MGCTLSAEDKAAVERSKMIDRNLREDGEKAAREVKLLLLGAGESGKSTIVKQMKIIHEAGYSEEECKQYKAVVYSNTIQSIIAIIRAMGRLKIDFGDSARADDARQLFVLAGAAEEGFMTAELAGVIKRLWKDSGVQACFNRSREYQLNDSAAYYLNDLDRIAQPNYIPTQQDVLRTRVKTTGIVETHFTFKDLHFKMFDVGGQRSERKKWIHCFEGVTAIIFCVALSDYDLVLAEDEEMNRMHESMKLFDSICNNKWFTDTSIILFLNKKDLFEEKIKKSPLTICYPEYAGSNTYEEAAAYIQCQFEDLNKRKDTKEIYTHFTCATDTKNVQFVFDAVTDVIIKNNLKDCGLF
Menin-MLL TR inh – displaces Texas Red mutant MLL peptide from human menin; O00255; Menin + Texas Red MLL mutant peptide, fluorescence polarization; Potency, µM (doses to about 61.6 µM), for inactives: at the highest dose FP activity change, negative = inhibition, usual class: inhibitors; actives 0.23% (n = 270,000); AID 1768; active means well fitted inhibition curve with a large enough effect in the polarisation, with a control signal flat, not every such curve was filed as active; inconclusive means small, poorly fitted or top-dose-only effect, or effect the other way, or a change in a side signal; inactive means no such curve, though single readings can be large or run the other way; the % refers to the polarisation; further: potency means the concentration at half of the fitted maximal effect; % of control where 0% means no effect
Menin-MLL FL inh – menin-MLL binding inhibition, fluorescein peptide. Fluorescence polarization, fluorescein-MLL peptide displacement from menin. FP activity change, % at 61.4 µM. 290,000 tested, under 10 active. AID 1766; active means well fitted curve in the direction sought with a large enough effect in the polarisation, not every such curve was filed as active; inconclusive means small, poorly fitted or top-dose-only effect, or effect the other way, or a change in a side signal; inactive means no such curve, though single readings can be large or run the other way; the % refers to the polarisation; further: % of control where 0% means no effect
* = called active by the depositor; ? = inconclusive; . = no result given; [ ] = remark or other dose. The full list was thinned out, with hits kept by preference.

SMILES	MLL CXXC-DNA inh	GoLoco inh red	Menin-MLL TR inh	Menin-MLL FL inh
C[N+]12CCCCC1[C@@H](CO)CCC2 (some centres not stated)	-3%	4.5µM*	.	7
O=C(Nc1nc2ccccc2s1)c1cc(-c2ccco2)nc2ccccc12	24%	-3%	-2%	6
Cc1ccc2ccccc2[n+]1CCCS(=O)(=O)[O-]	-3%	-14%	-8%	0
COc1ccc(C2CC(c3ccccc3)=NN2C(=O)COC(=O)c2cccnc2Cl)cc1 (configuration not stated)	1%	-3%	1%	4
C[C@@H]1CN2[C@H](c3ccc(Br)cc3)[C@H](C)CC[C@H]2C(=O)O1	.	.	-18%[11.7 µM]	5[11.7 µM]
O=C(c1ccccc1)c1c2c(cc3sc4ccccc4[n+]13)-c1cccc3cccc-2c13	?	1.3µM*	?	?
CC(=O)Nc1ccc(Nc2nnc(-c3ccc(C)c(S(N)(=O)=O)c3)c3ccccc23)cc1	?	.	-4%	-2
O=C(NCCCO)c1ccc2nc(-c3ccco3)c(-c3ccco3)nc2c1	-28%	-21%	?	-17
O=C(N/N=C1/C[C@@H](O)[C@@H](O)[C@@H]2[C@@H]3C(=O)N(C4CCCCC4)C(=O)[C@H]3CC[C@@H]12)OCc1ccccc1	.	.	2%[11.7 µM]	-1[11.7 µM]
COc1ccc(O[C@H]2C=C[C@@H](c3ccccc3)O[C@H]2COC(=O)CC/C(C)=N\O[C@@H](C)c2cc(-c3c(C)cc(C)cc3C)no2)cc1	.	.	-1%[11.7 µM]	5[11.7 µM]
COc1ccc2oc(=O)c(C(=O)C[n+]3cccc(C)c3)cc2c1	-9%	10µM*	-2%	0
COc1cccc(/C=N/NC(=O)c2cc(-c3cccn3C)n[nH]2)c1	13%	10%	35µM*	2
COc1ccc2cc3cc(C(=O)NCCCN4CCOCC4)oc3nc2c1	-9%	7%	28µM*	3
c1ccc2n[nH]nc2c1	.	16µM*	.	.
Nc1nc(N2CCOCC2)cc(=O)[nH]1	-16%	20µM*	-18%	?
COC(=O)c1cc2c(-c3ccccc3)cc3ccccn3c-2c1C(=O)OC	-14%	49%	?	?
COc1ccc(C(=O)NNC(=O)C(Cc2ccc(O)cc2)NC(=O)c2ccccc2NC(=O)c2ccc(OC)cc2)cc1 (configuration not stated)	12%	5%	?	-1
C[C@H](N)C(=O)NCC(=O)N[C@H]1CSSC[C@@H](C(=O)O)NC(=O)[C@H](CO)NC(=O)[C@H]([C@@H](C)O)NC(=O)[C@H](Cc2ccccc2)NC(=O)[C@H]([C@@H](C)O)NC(=O)[C@H](CCCCN)NC(=O)[C@H](Cc2c[nH]c3ccccc23)NC(=O)[C@H](Cc2ccccc2)NC(=O)[C@H](Cc2ccccc2)NC(=O)[C@H](CC(N)=O)NC(=O)[C@H](CCCCN)NC1=O	.	.	-24%	.
O=C(N/N=C/c1ccc(OCC(=O)N2CCCCC2)cc1)c1ccccc1	6%	8%	-16%	0
Cc1c(C(=O)OC(C)C(C)C[N+](C)(C)C)oc2ccccc12 (configuration not stated)	-1%	14µM*	-8%	4
Cc1cccc([C@@H]2[C@@H]3C(=O)N(Cc4ccccc4)C(=O)[C@@H]3[C@]3(Cc4ccc(Cl)cc4)C(=O)N(c4ccc(Br)cc4)C(=O)N23)c1	19%	.	20µM*	0
CCC(C(N)=O)c1ccccc1 (configuration not stated)	.	2%	-14%	-3
O=c1c(-c2ccc(F)cc2)nc2cnc(N3CCNCC3)nc2n1C1CC1	.	6%	-7%	-9
Nc1c(CO)nnn1-c1ccccc1	-9%	3.2µM*	-1%	2
O=S(=O)(O)c1cc(O)c2c(O)c(N=Nc3cc(Cl)ccc3O)c(S(=O)(=O)O)cc2c1	1%	.	?	-2
SMILES	MLL CXXC-DNA inh	GoLoco inh red	Menin-MLL TR inh	Menin-MLL FL inh
COc1cc(C(=O)N(Cc2cccnc2)Cc2cc3cc4c(cc3[nH]c2=O)OCCO4)cc(OC)c1OC	14%	-14%	18µM*	-1
COc1ccc(C2/C=C\CN(C(=O)c3ccc(C)cc3)C(C)C(=O)N2Cc2ccc(F)cc2)cc1 (configuration not stated)	.	.	4%	1
Cc1cc(NC(=O)CCCN2C(=O)/C(=C/c3cccs3)SC2=S)no1	-18%	7%	18µM*	4
CCN(CC)C(=O)CC(c1ccc(OC)cc1)c1c(OC)cc(OC)c2c(-c3ccccc3)cc(=O)oc12 (configuration not stated)	.	.	36%	-3
CC1(C)CC(N2CCCC2)=CC(=[N+]2CCCCC2)C1	25%	6.3µM*	-11%	-4
COC(=O)c1ccc(NC(=S)NC(=O)c2cc(-c3ccccc3)nc3ccccc23)cc1	19%	14%	13µM*	1
CCCCCCOc1ccc(C(=N)N(CCCC)CCCC)c2ccccc12	?	.	?	-3
COC(=O)c1c(C(=O)OC)c2cccc3cc(-c4ccccc4)c4ccc1c4n32	-3%	18µM*	?	?
C[C@]12CC[C@@H]3c4ccc(O)cc4CC[C@H]3[C@@H]1CCC2OC(=O)CCC1CCCC1 (some centres not stated)	5%	3%	20%	-1
O=C1c2ccccc2C(=O)c2c(NC3CCCCC3)ccc(Nc3ccc(S(=O)(=O)O)cc3)c21	.	3.5µM*	.	.
C[N+](C)(C)C(C1=CCCC1=O)c1ccccc1 (configuration not stated)	.	6%[14.2 µM]	.	.
Cc1c(OC(=O)c2ccc([N+](=O)[O-])cc2)c2c(c[n+]1C)COC(C)(C)OC2	0%	13µM*	3%	-10
COc1ccccc1NC(=O)Cn1nnc(-c2ccccc2NC(=O)c2cc3ccccc3oc2=O)n1	-11%	8%	20µM*	-1
COc1cccc(-c2cc(C(=O)Nc3nc4ccccc4s3)c3ccccc3n2)c1	1%	12%	28µM*	4
CO/N=C(/C(=O)N[C@@H]1C(=O)N2C(C(=O)O)=C(CSc3nc(C)c(CC(=O)O)s3)CS[C@H]12)c1csc(N)n1	1%	.	13%	3
CN(C)CCCNc1cc(O)c2c(c1O)C(=O)c1ccccc1C2=O	.	3.5µM*	.	.
Cc1ccc2ccc(C)[n+](CCCS(=O)(=O)[O-])c2c1	-2%	7.9µM*	-1%	2
